Hits are enriched below; roughly 12% of the tested compounds scored in any of these assays.
USP28 block: inhibitors of human USP28 deubiquitinase | purified USP28, Ub-rhodamine cleavage fluorescence, 30 min | inhibition, % at 25 µM | actives 3% (n = 47,000) | AID 1645857
OTUD3 block: human OTUD3 deubiquitinase inhibition; Q5T2D3; actives 0.7% (n = 47,000); purified OTUD3, Ub-rhodamine fluorescence, 2 h; inhibition, % at 25 µM
USP17 block: human USP17-like deubiquitinase inhibition; A8MUK1; purified USP17, Ub-rhodamine cleavage fluorescence, 3 h; inhibition, % at 50 µM; actives 6.5% (n = 47,000)
Target sequence (A8MUK1 whole entry, looked up): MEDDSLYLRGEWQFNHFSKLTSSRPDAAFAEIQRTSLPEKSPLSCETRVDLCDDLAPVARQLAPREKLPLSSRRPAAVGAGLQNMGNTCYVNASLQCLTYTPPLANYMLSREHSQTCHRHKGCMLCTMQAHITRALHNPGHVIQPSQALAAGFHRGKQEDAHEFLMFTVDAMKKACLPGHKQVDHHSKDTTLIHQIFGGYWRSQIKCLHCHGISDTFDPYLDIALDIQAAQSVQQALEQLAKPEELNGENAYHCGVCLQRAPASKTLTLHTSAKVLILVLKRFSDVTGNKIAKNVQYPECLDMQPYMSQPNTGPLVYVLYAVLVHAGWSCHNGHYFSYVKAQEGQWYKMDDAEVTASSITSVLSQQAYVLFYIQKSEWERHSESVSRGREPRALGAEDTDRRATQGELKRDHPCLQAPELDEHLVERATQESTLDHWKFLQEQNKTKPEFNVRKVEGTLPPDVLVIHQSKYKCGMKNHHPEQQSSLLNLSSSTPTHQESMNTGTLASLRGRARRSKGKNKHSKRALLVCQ
USP30 block: human USP30 deubiquitinase inhibition; purified USP30, Ub-rhodamine cleavage fluorescence; inhibition, % at 25 µM; actives 5.3% (n = 47,000)
An asterisk follows results filed as active. Cut-off read from the data, not from the text of the source: active = inhibition above about 30%; inactive = the rest.

What do the screens show for `Cc1cccc(-c2nnc(SCC(=O)Nc3ccc4[nH]c(=O)[nH]c4c3)n2C)c1`?
USP28 block: 2; OTUD3 block: -1; USP17 block: 14; USP30 block: 11

Results for O=C(COc1ccccc1F)Nc1ccc2c(c1)CN(C(=O)c1ccco1)CC2 ?
USP28 block: 41*; OTUD3 block: 2; USP17 block: 26; USP30 block: 27

Results for O=C(Nc1nc2c(ccc3ccccc32)s1)C1CCCC1 ?
USP28 block: 29; OTUD3 block: 10; USP17 block: 14; USP30 block: 34*

Results for CC(=O)N1CCN(C(=O)c2ccc(Cl)cc2)CC2(CNC(=O)C2)C1 (centres undefined) ?
USP28 block: 7; OTUD3 block: 5; USP17 block: -12; USP30 block: 0

What do the screens show for `CC(=O)c1ccc(OCCCC(=O)Nc2nc3c(C)cccc3s2)cc1`?
USP28 block: 14; OTUD3 block: 9; USP17 block: 36*; USP30 block: 17

How did CCOc1ccccc1-c1nn2c(-c3cccnc3)nnc2s1 do in these assays?
USP28 block: -1; OTUD3 block: -6; USP17 block: 0; USP30 block: -2

What do the screens show for `O=C(OCCOc1ccccc1)c1ccc(-c2ccccc2)cc1`?
USP28 block: 5; OTUD3 block: 17; USP17 block: 11; USP30 block: 21

How did O=C(NCc1cccc(F)c1)NC1CCN(c2ccccc2)C1=O (centres undefined) do in these assays?
USP28 block: 10; OTUD3 block: 8; USP17 block: 44*; USP30 block: 20

How did O=C(NCc1cccc(NC(=O)C2CC2)c1)Nc1cccc2ccccc12 do in these assays?
USP28 block: 2; OTUD3 block: 42*; USP17 block: 54*; USP30 block: 16

Results for COc1ccc(N2CCN(C(=O)CCc3c(C)c4c(C)nn(-c5ccccc5)c4n(C)c3=O)CC2)cc1 ?
USP28 block: 8; OTUD3 block: 17; USP17 block: 12; USP30 block: 26

How did CC(=O)Nc1ccc(S(=O)(=O)NCCn2c(C)cc3ccccc32)cc1 do in these assays?
USP28 block: -36; OTUD3 block: -40; USP17 block: 34*; USP30 block: -162

What do the screens show for `COc1ccc(NC(=O)C2=C(C)Nc3ncnn3C2c2cccc(OC)c2OCc2ccc(Cl)cc2)c(OC)c1` (centres undefined)?
USP28 block: 5; OTUD3 block: 10; USP17 block: 7; USP30 block: 1

Results for O=C(Cn1cc(S(=O)(=O)N2CCCCC2)ccc1=O)N1CCc2ccccc21 ?
USP28 block: 2; OTUD3 block: 4; USP17 block: 9; USP30 block: 7

Results for CCOC(=O)C1CCN(C(=O)CCC(=O)Nc2ccc(Oc3ccccc3)cc2)CC1 ?
USP28 block: 8; OTUD3 block: 16; USP17 block: 21; USP30 block: 34*

How did COc1cccc(C2CC(=O)Nc3n[nH]c(C)c32)c1OCc1ccccc1C (centres undefined) do in these assays?
USP28 block: 9; OTUD3 block: 0; USP17 block: 5; USP30 block: 34*

What do the screens show for `O=C(Nc1cc(S(=O)(=O)N2CCOCC2)ccc1Cl)c1cc2c(s1)CCCC2`?
USP28 block: 0; OTUD3 block: -6; USP17 block: 4; USP30 block: -1

Results for COc1ccccc1C(=O)N(C(=O)c1ccccc1OC)c1oc(-c2ccccc2)cc1C#N ?
USP28 block: -16; OTUD3 block: -18; USP17 block: -3; USP30 block: -52

Results for Cc1cccc(CNc2cc(-n3ccnc3)ncn2)c1 ?
USP28 block: 28; OTUD3 block: 5; USP17 block: 9; USP30 block: 3

What do the screens show for `O=C(NCc1ccncc1)C1CCCN(c2ncnc3nc[nH]c23)C1` (centres undefined)?
USP28 block: -1; OTUD3 block: 1; USP17 block: 1; USP30 block: 6

Results for O=C(CN(Cc1ccccc1)S(=O)(=O)c1ccc(Cl)cc1)Nc1ccc(N2CCOCC2)cc1 ?
USP28 block: 2; OTUD3 block: -2; USP17 block: 18; USP30 block: -27

How did Cc1[nH]c(C(=O)NC2CCCCCC2)c(C)c1S(=O)(=O)N1CCCC1 do in these assays?
USP28 block: -10; OTUD3 block: -1; USP17 block: 43*; USP30 block: -34

What do the screens show for `O=C(c1ccccc1)C1CCN(S(=O)(=O)c2ccc(Cl)cc2)CC1`?
USP28 block: 14; OTUD3 block: 7; USP17 block: 12; USP30 block: 31*

What do the screens show for `CC(=O)N1Cc2ccccc2OC2(CCCN(C(=O)C3CC3)C2)C1` (centres undefined)?
USP28 block: 12; OTUD3 block: 10; USP17 block: 10; USP30 block: 28

What do the screens show for `O=C(C1CCCC1)N1CCC(c2nc3c(nnn3Cc3cccc(Cl)c3)c(=O)[nH]2)CC1`?
USP28 block: 15; OTUD3 block: -4; USP17 block: 7; USP30 block: 26

Results for CCOc1cc(=O)c(C(=O)N2CCC(C(N)=O)CC2)nn1-c1ccc(C)cc1 ?
USP28 block: 9; OTUD3 block: 10; USP17 block: 1; USP30 block: 7

How did Cc1nc2cc(N3CC(C(=O)Nc4ccc(F)cc4C)CC3=O)ccc2o1 (centres undefined) do in these assays?
USP28 block: 16; OTUD3 block: 18; USP17 block: 63*; USP30 block: 76*

What do the screens show for `CCC(C)Sc1nc2c(c(=O)[nH]c(=O)n2C)n1Cc1ccccc1` (centres undefined)?
USP28 block: 12; OTUD3 block: 0; USP17 block: 2; USP30 block: 17

Results for COc1ccc(NC(=O)Cn2cc(C(=O)c3ccc(C)cc3)c(=O)c3ccccc32)cc1 ?
USP28 block: 41*; OTUD3 block: 10; USP17 block: 85*; USP30 block: 49*

How did CC(C)(C)C(=O)[C@@H]1[C@@H](C(=O)c2ccc3c(c2)OCO3)[C@@]2(C(=O)Nc3ccccc32)[C@H]2c3ccccc3C=CN12 do in these assays?
USP28 block: 31*; OTUD3 block: 1; USP17 block: 82*; USP30 block: -67

What do the screens show for `CN(C)CCCN(C(=O)c1cc2ccccc2oc1=O)c1nc2ccc(F)cc2s1`?
USP28 block: 44*; OTUD3 block: 16; USP17 block: 55*; USP30 block: 79*

How did O=C(NC1CCS(=O)(=O)C1)c1ccc(N2CCC(Cc3ccccc3)CC2)nn1 (centres undefined) do in these assays?
USP28 block: 5; OTUD3 block: 2; USP17 block: 53*; USP30 block: 23

Screening data (PubChem BioAssay)
